Reference: PubChem BioAssay AID624288 (National Center for Advancing Translational Sciences (NCATS), 2012)
The whole screen tested about 340,000 compounds, of which about 1,400 (0.41%) were called active. Not shown: some 4% with an inconclusive outcome. Shown is part of a subset that was picked to be rich in actives. A number with no mark means an inactive call. Calls come from the whole dose curve; cell line not stated here.

test: qHTS for Antagonists of gsp, the Etiologic Mutation Responsible for Fibrous Dysplasia/McCune-Albright Syndrome: qHTS; conditions: gsp-mutant cells, cAMP HTRF, 30 min; series mostly up to 76.9 µM; activity change, negative = inhibition: at the top concentration; note: nearly all actives have a fitted effect of over 65% in size
Source text: McCune-Albright syndrome (MAS) is a rare disease caused by somatic mutations in Gsgsp), a widely expressed protein central in signal transduction from G-coupled protein receptors (GPCRs). The disease symptoms are diverse, owing to the fact that the patients are mosaics with varying degrees of tissue involvement. Greater than 90% of the mutations in Gs in MAS occur at the R201 position and are equally divided between R201H and R201C. The R201 residue is central in the intrinsic GTPase activity of Gs and the H and C mutations lead to loss of, or impairment of, the GTPase activity. The intrinsic GTPase activity is necessary to terminate the interaction between Gs and adenylate cyclase, and to terminate the cAMP-mediated signaling of the given GPCR pathway. Thus, these activating mutations lead to ligand-independent activation of GPCR pathways. The tissue phenotype is determined by the role of Gs in the function of a given cell, and excess Gs/cAMP signaling in that cell. For example, pituitary somatotrophs overproduce growth hormone in a growth hormone releasing hormone-independent fashion, and gigantism/acromegaly ensues. Skeletal stem cells in the bone marrow behave as if they are under constant parathyroid hormone stimulation and fail to differentiate into osteoblasts and osteocytes, and proliferate as immature osteogenic cells and lead to the marrow fibrosis of fibrous dysplasia of bone. The goal of this project is to identify molecules with inhibitory activity at gsp mutations that will not only allow for in-depth study of the underlying molecular and cellular pathophysiology, but also serve as compounds from which drugs to treat FD/MAS can be developed NIH Chemical Genomics Center [NCGC] NIH Molecular Libraries Probe Centers Network [MLPCN] MLPCN Grant: IRP-FT-DE-2011-01 Assay Submitter (PI): Michael Collins, NIDCR
1.#Seed 2000 cells/well in 6 ul DMEM 10% FBS, 1% Pen/Strep, 0.5 mg/ml G418 2.#Incubate 16-24 hr at 37C, 5% CO2, 95% humidity 3.#Aspirate leaving 1 ul residual volume 4.#Dispense 5 ul/well DPBS + 1 mM CaCl2, 0.5 mM MgCl2, 0.05% BSA, 0.005% Tween 20 5.#Aspirate leaving 2 ul residual volume 6.#Dispense 23 nl/well compounds in DMSO 7.#Dispense 1 ul/well 300 uM Ro-20174 in DMEM 10% FBS 8.#Incubate 30 min at 37C, 5% CO2, 95% humidity 9.#Dispense 1.5 ul/well HTRF reagent: cAMP-d2 in lysis buffer 10.#Dispense 1.5 ul/well HTRF reagent: anti-cAMP antibody-K in lysis buffer 11.#Incubate 30 min at room temperature 12.#Detect HTRF signal using EnVision plate reader
% is set by controls: 0 for no effect and ±100 for the full control effect; potency is the fitted concentration of half-maximal effect.

Row | Structure (SMILES) | Potency | activity change, negative = inhibition [%]
1 | CC[C@H]1CN2CCc3cc(OC)c(OC)cc3[C@@H]2C[C@@H]1C[C@H]1NCCc2cc(OC)c(OC)cc21 | – | -7.25
2 | COC(=O)C1=C(c2c(C)noc2C)C[C@@H]2CC[C@H]1N2C(=O)NCc1ccc2c(c1)OCO2 | – | 4.81
3 | CN(C)C(=O)NC(O)C(Cl)(Cl)Cl (stereo not given) | – | 7.94
4 | Cc1ccc(-n2c(-c3ccc([N+](=O)[O-])cc3)nc3ccccc3c2=O)cc1 | – | -12.7
5 | COc1ccc(-n2c(-c3ccccc3)nc3ccccc3c2=O)cc1 | – | -9.38
6 | CCC(=O)CC(c1ccc([N+](=O)[O-])cc1)c1c(O)c2ccccc2oc1=O (stereo not given) | 31.6 µM (active) | –
7 | C=CCn1c(O)c(/C=N/N2CCOCC2)c(=O)[nH]c1=S | – | -6.96
8 | COc1cc(C(c2c(O)c3ccccc3oc2=O)c2c(C)n(C)n(-c3ccccc3)c2=O)ccc1O (stereo not given) | – | 19.4
9 | CC1=CC(=Cc2sc3ccccc3[n+]2C)C=C(C)O1 | 44.7 µM (active) | –
10 | CC(=O)OC1C2(CC3N4C(=O)C5(CO)SSC4(CC31O)C(=O)N5C)OC(C)C(C)(C)C2=O (stereo not given) | – | 4.27
